Inconclusive results are not listed. Entries that show only a call come without a potency. Activity calls are given as the source filed them. Calls follow the shape of the dose curve; as a rule, active = well fitted curve in the direction sought with a large enough effect; inconclusive = small, poorly fitted or top-dose-only effect, or another doubt; inactive = no such curve, though single readings can be large; an effect the other way counts as inactive or inconclusive.

One experiment concerns TAB109. Nature of the experiment: qHTS profiling for inhibitors of Plasmodium falciparum proliferation (AID 504749). Also: nearly all actives have a fitted effect of over 60% in size. Also: potency is read from the fitted curve at half-maximal effect. The settings on record: P. falciparum in erythrocytes, SYBR Green DNA, 72 h; series mostly up to 28.7 µM. A digest of the protocol: (§1)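 Each compound contacts P. falciparum-infected red blood cells for 72 h at 37 C; lysis buffer (Tris, EDTA, saponin, Triton X, SYBR Green I) is added and fluorescence measured next morning; values normalized to controls.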
In general terms: In qHTS, concentration-response curves come from the screen itself.

The test system of another experiment is TAB113. The description is as above. The following applies: P. falciparum in erythrocytes, SYBR Green DNA, 72 h; series mostly up to 28.7 µM. A digest of the protocol:
as §1

For another experiment, the system named is W2. Described as above. The settings on record: P. falciparum in erythrocytes, SYBR Green DNA, 72 h; series mostly up to 28.7 µM. A digest of the protocol:
as §1

The next experiment has as its system CRL-7250. Description: qHTS assay to identify novel small-molecules to repurpose for Merkel cell carcinoma treatment (AID 1296009). Also: nearly all actives have a fitted effect of over 60% in size. The following applies: MCC and control cell lines, CellTiter-Glo viability, 72 h; series mostly up to 44.8 µM. The method in brief: (§2)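 Dose-response viability screen; 72 hr exposure at 37 degree celsius; CellTiter-Glo added, 10 min room temperature, luminescence read; RLUs scaled between no-cell and DMSO wells.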

A further experiment relates to TAB165. Description: qHTS profiling for inhibitors of Plasmodium falciparum proliferation (AID 504749). Also: nearly all actives have a fitted effect of over 60% in size. Also: potency is read from the fitted curve at half-maximal effect. The following applies: P. falciparum in erythrocytes, SYBR Green DNA, 72 h; series mostly up to 28.7 µM. A digest of the protocol: as §1
Another experiment deals with C33A. Description: Primary qHTS to identify gynecologic anti-cancer compounds using libraries of approved drugs and bioactive compounds (AID 1345084). Also: nearly all actives have a fitted effect of over 55% in size. Also: potency is read from the fitted curve at half-maximal effect. The settings on record: Gynecologic cancer cell panel viability, ATPlite luminescence, 48 h; series mostly up to 57.5 µM. A digest of the protocol: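 48 h compound exposure at 37 C, 5% CO2; five-point qHTS. ATPlite luminescence readout of cell ATP.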

The test system of a further experiment is MCC-13. Nature of the experiment: qHTS assay to identify novel small-molecules to repurpose for Merkel cell carcinoma treatment (AID 1296009). Also: nearly all actives have a fitted effect of over 60% in size. The settings on record: MCC and control cell lines, CellTiter-Glo viability, 72 h; series mostly up to 46 µM. A digest of the protocol:
as §2

A further experiment relates to MCC-26. The experiment is described as above. The following applies: MCC and control cell lines, CellTiter-Glo viability, 72 h; series mostly up to 46 µM. The method in brief:
as §2
Background: Cellular ATP, detected with luciferase, serves as a proxy for viable cell number.

The next experiment relates to MKL-1. The description is as above. The settings on record: MCC and control cell lines, CellTiter-Glo viability, 72 h; series mostly up to 46 µM. The method in brief: as §2
For another experiment, the system named is MKL-2. The description is as above. The settings on record: MCC and control cell lines, CellTiter-Glo viability, 72 h; series mostly up to 46 µM. A digest of the protocol:
as §2

In a further experiment the test system is NIH3T3. The description is as above. The following applies: MCC and control cell lines, CellTiter-Glo viability, 72 h; at 44.8 µM (top of the series) unless noted. A digest of the protocol: as §2
The test system of the next experiment is UISO. The description is as above. The following applies: MCC and control cell lines, CellTiter-Glo viability, 72 h; series mostly up to 46 µM. The method in brief: as §2
The next experiment concerns WaGa. The experiment is described as above. The following applies: MCC and control cell lines, CellTiter-Glo viability, 72 h; series mostly up to 46 µM. A digest of the protocol:
as §2

Another experiment relates to HACAT. The experiment is described as above. The following applies: MCC and control cell lines, CellTiter-Glo viability, 72 h; at 44.8 µM (top of the series) unless noted. A digest of the protocol:
as §2

Take `O=c1[nH]c2ccccc2n1C1CCN(CCCC(c2ccc(F)cc2)c2ccc(F)cc2)CC1`: the Potency result in the experiment on TAB109 and in the experiment with TAB113 was “inactive” in each case. In the experiment on W2, the Potency is 3.79 µM (active).

For the compound `O=c1n(CCCN2CCN(c3cccc(Cl)c3)CC2)nc2ccccn12`, in the experiment with CRL-7250, the call was inactive. As to `C[C@@H](NCCCc1cccc(C(F)(F)F)c1)c1cccc2ccccc12`, the outcome in the experiment with CRL-7250 was inactive.

`COC1=CC(=O)C[C@@H](C)[C@]12Oc1c(Cl)c(OC)cc(OC)c1C2=O`: the compound was classed as inactive in the experiment with CRL-7250.

`CN(N=O)C(=O)N[C@@H]1[C@@H](O)[C@H](O)[C@@H](CO)O[C@@H]1O`: the compound was classed as inactive in the experiment with CRL-7250.

With `CN(C)c1nc(N(C)C)nc(N(C)C)n1`, the call in the experiment on CRL-7250 was inactive. Same read-out and setting: to `CC(=O)Nc1nnc(S(N)(=O)=O)s1` belongs “inactive”; to `CNS(=O)(=O)Cc1ccc2[nH]cc(CCN(C)C)c2c1`, “inactive”; to `C[C@H]1O[C@H](O[C@H]2[C@H](O)[C@@H](O)[C@@H](O[C@H]3[C@H](O)[C@@H](O)[C@H](O)O[C@@H]3CO)O[C@@H]2CO)[C@H](O)[C@@H](O)[C@@H]1N[C@H]1C=C(CO)[C@@H](O)[C@H](O)[C@H]1O`, “inactive”. On to `C=C(C)[C@H]1Cc2c(ccc3c2O[C@@H]2COc4cc(OC)c(OC)cc4[C@@H]2C3=O)O1`, for which the Potency entry with TAB109, in the experiment with TAB113 and in the experiment with TAB165 was “inactive” in each case. Also, in the experiment with C33A, the Potency was 0.708 µM (active). Turning to `CS(=O)(=O)CCNCc1ccc(-c2ccc3ncnc(Nc4ccc(OCc5cccc(F)c5)c(Cl)c4)c3c2)o1`, the call in the experiment on CRL-7250 was inactive. Still for that read-out and setting: in the case of `Cc1ccnc2c1NC(=O)c1cccnc1N2C1CC1` it was “inactive”; in that of `COc1cc(Cc2cnc(N)nc2N)cc(OC)c1OC`, “inactive”.

Take `O=c1[nH]c2ccccc2n1CCCN1CCC(n2c(=O)[nH]c3cc(Cl)ccc32)CC1`: the Potency in the experiment on TAB109 was 5.01 µM (active); with TAB165, 4.47 µM (active); with W2 it was 6.75 µM (active). Also, the compound was classed as inactive in the experiment on CRL-7250 and in the experiment on NIH3T3. The Potency entry in the experiment with MCC-13, in the experiment on MCC-26, in the experiment on MKL-1, with MKL-2, with UISO and in the experiment on WaGa was “inactive” each time. The Potency result in the experiment on C33A was “inactive”. With `COc1cc2nc(N3CCN(C(=O)C4CCCO4)CC3)nc(N)c2cc1OC` (stereo not given), the compound was classed as inactive in the experiment with CRL-7250.

As to `NCCCC(O)(P(=O)(O)O)P(=O)(O)O`, the compound was called inactive with CRL-7250. `Cc1ccccc1C(OCCN(C)C)c1ccccc1` (stereo not given): the call in the experiment with CRL-7250 was inactive. Still for that read-out and setting: in the case of `O=c1c(O)c(-c2ccc(O)c(O)c2)oc2cc(O)cc(O)c12` it was “inactive”. For the compound `CC(c1cc2ccccc2s1)N(O)C(N)=O` (stereo not given), in the experiment on CRL-7250, the call was inactive. Consider `CC(CN(C)C)CN1c2ccccc2CCc2ccccc21` (stereo not given), for which, in the experiment with CRL-7250, the call was inactive.

As to `CC1(C)S[C@@H]2[C@H](NC(=O)Cc3ccccc3)C(=O)N2[C@H]1C(=O)O` (tested in a mixture with another compound), in the experiment on CRL-7250, the compound was called inactive. With `CCN(CCO)CCCC(C)Nc1ccnc2cc(Cl)ccc12` (stereo not given), in the experiment with CRL-7250, the outcome is “inactive [at 4.96 µM]”.

For the compound `Cc1[nH]c(=O)c(C#N)cc1-c1ccncc1`, the outcome in the experiment on CRL-7250 was inactive. As to `Oc1cn2c(n1)Nc1ccc(Cl)c(Cl)c1C2`, the outcome with CRL-7250 was “inactive [at 17.4 µM]”.

In the case of `CNS(=O)(=O)CCc1ccc2[nH]cc(C3CCN(C)CC3)c2c1`, the call in the experiment with CRL-7250 was inactive. Same read-out and setting: in the case of `CC1=C(C(=O)O)N2C(=O)[C@@H](NC(=O)[C@H](N)c3ccc(O)cc3)[C@H]2SC1` it was “inactive”. On the same count and under the same terms, in the case of `Cc1ccc(S(=O)(=O)NC(=O)NN2CCCCCC2)cc1` it was “inactive”.

`CN1CCC[C@@H]1Cc1c[nH]c2ccc(CCS(=O)(=O)c3ccccc3)cc12`: in the experiment with CRL-7250, the compound was classed as inactive. In the case of `O=NN(CCCl)C(=O)NCCCl`, the outcome in the experiment on CRL-7250 was inactive. Take `O=C(O)CCNC(=O)c1ccc(N=Nc2ccc(O)c(C(=O)O)c2)cc1`: the call with CRL-7250 was inactive. Take `CCCN[C@H]1CCc2nc(N)sc2C1`: the result in the experiment on CRL-7250 was inactive. Same read-out and setting: to `CO/N=C1\CN(c2nc3c(cc2F)c(=O)c(C(=O)O)cn3C2CC2)CC1CN` (stereo not given) belongs “inactive”.

Consider `CC1OC(C)OC(C)O1` (stereo not given), for which the Potency entry with TAB109, in the experiment with TAB113, in the experiment with TAB165, with W2, with MCC-13 and with MKL-1 was “inactive” each time. Moreover, the Potency entry in the experiment with MKL-2, with UISO, in the experiment on WaGa and in the experiment with C33A was “inactive” each time. The call in the experiment with HACAT and with NIH3T3 was inactive. As for `CCN(CC)CCOC(=O)C1(C2CCCCC2)CCCCC1`, the compound was called inactive in the experiment on CRL-7250. For `Cc1cccc(Nc2ccncc2S(=O)(=O)NC(=O)NC(C)C)c1`, the call in the experiment on CRL-7250 was inactive.

On to `O=C1N=C(O)CN1/N=C/c1ccc(-c2ccc([N+](=O)[O-])cc2)o1`, for which, in the experiment on CRL-7250, the call was inactive.

For `Nc1ccc(O)c(C(=O)O)c1`, in the experiment with CRL-7250, the outcome was inactive. Turning to `Cc1ccc(-c2cc(C(F)(F)F)nn2-c2ccc(S(N)(=O)=O)cc2)cc1`, the result in the experiment with CRL-7250 was inactive.

Values taken from PubChem BioAssay (NCATS).
